Test results taken from the supplement of paper PMC11732987, “Enantioselective OTUD7B fragment discovery through chemoproteomics screening and high-throughput optimisation” (Communications Chemistry, 2025).

Columns and labels:
Test in all cases: log2 ratio of Biotin-Ahx-Ub-VS probe labelling (fragment/DMSO); higher = less target engagement (more negative = stronger competition), active = hit call of the paper (q ≤ 0.05, log2 ratio ≤ -1)
Conditions in all cases: compound concentration: 200 uM; treatment time: 3 h
OTUD6B = biological target: T1, OTUD6B (UniProt Q8N6M0)
T1 sequence (whole entry): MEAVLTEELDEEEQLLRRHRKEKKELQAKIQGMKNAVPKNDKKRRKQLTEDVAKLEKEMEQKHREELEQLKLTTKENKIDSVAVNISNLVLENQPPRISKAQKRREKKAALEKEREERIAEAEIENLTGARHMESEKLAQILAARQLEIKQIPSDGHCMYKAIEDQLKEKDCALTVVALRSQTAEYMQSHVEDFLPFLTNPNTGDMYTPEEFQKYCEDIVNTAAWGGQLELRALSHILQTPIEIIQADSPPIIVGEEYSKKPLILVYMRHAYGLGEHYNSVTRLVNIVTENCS
In short: (§1)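 Each value is an average log2 ratio of fragment to vehicle, tested by unpaired t-test. The underlying Spectronaut label-free quantities were global-median-normalised, and only proteins with ≥2 unique peptides were included. Triplicate HEK293T lysate samples (495 µg) were exposed to fragment at 200 µM or vehicle for 3 h, then to Biotin-Ahx-Ub-VS at 0.5 µM final for 1 h, before NeutrAvidin enrichment of labelled DUBs, LysC and trypsin digestion, and diaPASEF LC-MS/MS.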

OTUD7B = biological target: T2, OTUD7B (UniProt Q6GQQ9)
T2 sequence (whole entry): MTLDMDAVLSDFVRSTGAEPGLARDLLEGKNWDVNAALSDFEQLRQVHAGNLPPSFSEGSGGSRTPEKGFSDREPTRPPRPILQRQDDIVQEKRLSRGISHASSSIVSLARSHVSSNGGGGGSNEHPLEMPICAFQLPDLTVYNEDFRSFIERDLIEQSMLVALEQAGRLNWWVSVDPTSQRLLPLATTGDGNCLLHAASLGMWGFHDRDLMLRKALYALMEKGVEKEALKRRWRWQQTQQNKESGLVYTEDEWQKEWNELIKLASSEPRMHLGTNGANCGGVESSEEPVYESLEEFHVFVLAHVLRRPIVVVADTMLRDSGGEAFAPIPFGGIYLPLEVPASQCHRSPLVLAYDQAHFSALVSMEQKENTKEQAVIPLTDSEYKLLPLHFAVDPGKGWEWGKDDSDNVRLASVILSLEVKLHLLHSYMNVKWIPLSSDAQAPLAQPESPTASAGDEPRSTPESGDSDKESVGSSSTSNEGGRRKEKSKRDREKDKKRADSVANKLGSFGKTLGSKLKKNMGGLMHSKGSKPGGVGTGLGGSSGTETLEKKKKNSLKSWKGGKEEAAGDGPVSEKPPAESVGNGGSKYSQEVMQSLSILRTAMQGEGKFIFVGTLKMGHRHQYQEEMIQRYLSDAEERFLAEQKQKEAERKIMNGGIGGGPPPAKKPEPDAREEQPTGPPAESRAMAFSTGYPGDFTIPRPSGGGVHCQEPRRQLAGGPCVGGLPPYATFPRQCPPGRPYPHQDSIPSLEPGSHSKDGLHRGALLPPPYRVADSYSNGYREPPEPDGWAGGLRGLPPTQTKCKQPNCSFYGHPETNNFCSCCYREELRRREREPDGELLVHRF
In short: as §1

PRPF8 = PRPF8 (UniProt Q6P2Q9)
In short: as §1

PSMD7 = biological target: T3, PSMD7 (UniProt P51665)
T3 sequence (whole entry): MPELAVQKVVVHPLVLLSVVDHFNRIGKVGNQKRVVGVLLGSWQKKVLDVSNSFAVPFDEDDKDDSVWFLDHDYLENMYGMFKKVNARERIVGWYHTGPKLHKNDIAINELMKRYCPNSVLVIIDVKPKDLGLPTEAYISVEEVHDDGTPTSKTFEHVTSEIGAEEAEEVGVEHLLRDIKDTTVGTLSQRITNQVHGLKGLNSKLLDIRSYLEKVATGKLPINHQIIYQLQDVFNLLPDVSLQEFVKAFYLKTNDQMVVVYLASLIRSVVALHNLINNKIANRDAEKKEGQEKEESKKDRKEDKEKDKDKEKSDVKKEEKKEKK
In short: as §1

UCHL1 = UCHL1 (UniProt P09936)
In short: as §1

UCHL3 = biological target: T4, UCHL3 (UniProt P15374)
T4 sequence (whole entry): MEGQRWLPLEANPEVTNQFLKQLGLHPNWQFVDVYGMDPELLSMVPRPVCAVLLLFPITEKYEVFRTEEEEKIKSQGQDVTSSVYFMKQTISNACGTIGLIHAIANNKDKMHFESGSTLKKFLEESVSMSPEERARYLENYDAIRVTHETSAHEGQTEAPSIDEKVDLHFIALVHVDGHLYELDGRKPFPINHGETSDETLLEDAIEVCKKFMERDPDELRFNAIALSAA
In short: as §1

UCHL5 = biological target: T5, UCHL5 (UniProt Q9Y5K5)
T5 sequence (whole entry): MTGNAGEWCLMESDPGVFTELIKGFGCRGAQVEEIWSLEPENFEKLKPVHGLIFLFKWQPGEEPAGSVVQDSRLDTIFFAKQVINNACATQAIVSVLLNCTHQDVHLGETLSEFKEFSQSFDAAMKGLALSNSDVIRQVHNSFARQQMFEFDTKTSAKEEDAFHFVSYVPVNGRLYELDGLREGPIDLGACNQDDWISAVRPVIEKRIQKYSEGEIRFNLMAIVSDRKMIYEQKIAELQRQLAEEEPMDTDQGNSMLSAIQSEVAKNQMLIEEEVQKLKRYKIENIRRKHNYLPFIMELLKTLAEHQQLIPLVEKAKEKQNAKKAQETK
In short: as §1

USP10 = USP10 (UniProt Q14694)
In short: as §1

USP15 = biological target: T6, USP15 (UniProt Q9Y4E8)
T6 sequence (whole entry): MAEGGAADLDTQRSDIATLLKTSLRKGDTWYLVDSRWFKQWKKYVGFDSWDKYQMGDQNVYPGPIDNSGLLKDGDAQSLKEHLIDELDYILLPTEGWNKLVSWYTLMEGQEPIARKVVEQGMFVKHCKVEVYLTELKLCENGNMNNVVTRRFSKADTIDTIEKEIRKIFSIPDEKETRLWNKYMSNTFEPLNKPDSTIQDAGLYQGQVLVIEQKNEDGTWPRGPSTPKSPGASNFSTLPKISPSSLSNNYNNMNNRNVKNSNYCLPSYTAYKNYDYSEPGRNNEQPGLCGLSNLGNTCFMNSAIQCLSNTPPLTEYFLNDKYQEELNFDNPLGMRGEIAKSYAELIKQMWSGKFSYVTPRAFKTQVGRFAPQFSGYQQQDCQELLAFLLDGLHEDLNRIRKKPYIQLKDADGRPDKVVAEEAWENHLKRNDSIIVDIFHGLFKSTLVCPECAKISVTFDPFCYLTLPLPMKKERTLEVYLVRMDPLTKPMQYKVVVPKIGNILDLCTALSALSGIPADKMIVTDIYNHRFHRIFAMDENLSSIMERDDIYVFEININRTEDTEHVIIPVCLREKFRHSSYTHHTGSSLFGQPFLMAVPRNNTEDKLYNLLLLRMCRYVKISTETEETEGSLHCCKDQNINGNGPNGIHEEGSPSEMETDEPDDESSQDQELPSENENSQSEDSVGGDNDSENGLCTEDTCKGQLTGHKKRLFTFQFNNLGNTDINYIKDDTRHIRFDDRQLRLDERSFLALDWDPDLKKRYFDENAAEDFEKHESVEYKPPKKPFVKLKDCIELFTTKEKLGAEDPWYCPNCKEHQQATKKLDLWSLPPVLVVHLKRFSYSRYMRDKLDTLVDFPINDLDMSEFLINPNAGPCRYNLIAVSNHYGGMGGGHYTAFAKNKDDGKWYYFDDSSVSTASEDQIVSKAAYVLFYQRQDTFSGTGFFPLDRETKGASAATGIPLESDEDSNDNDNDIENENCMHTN
In short: as §1

USP16 = USP16 (UniProt Q9Y5T5)
In short: as §1

Measured: log2 ratio of Biotin-Ahx-Ub-VS probe labelling

USP10, sequence (Q14694 whole entry): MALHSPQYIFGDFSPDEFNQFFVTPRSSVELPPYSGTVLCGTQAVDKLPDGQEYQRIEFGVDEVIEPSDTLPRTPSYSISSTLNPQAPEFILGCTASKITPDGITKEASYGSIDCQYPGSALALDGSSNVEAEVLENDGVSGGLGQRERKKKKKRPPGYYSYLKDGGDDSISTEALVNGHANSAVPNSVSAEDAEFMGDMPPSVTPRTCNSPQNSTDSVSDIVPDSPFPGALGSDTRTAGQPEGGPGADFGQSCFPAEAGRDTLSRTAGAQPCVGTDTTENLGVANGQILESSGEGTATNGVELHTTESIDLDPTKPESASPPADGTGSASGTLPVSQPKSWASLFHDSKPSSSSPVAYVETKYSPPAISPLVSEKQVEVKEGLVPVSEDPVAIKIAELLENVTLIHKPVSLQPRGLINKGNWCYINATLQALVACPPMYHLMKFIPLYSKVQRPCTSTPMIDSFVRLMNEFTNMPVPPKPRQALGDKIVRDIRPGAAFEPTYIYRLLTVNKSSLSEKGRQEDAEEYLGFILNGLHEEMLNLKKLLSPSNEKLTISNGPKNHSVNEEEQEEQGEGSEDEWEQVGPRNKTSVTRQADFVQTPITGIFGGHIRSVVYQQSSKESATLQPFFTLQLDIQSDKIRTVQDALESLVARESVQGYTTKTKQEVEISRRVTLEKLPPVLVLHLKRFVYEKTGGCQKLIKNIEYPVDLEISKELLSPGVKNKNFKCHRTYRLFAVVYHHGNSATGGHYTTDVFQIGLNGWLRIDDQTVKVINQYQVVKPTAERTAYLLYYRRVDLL
USP16, sequence (Q9Y5T5 whole entry, looked up): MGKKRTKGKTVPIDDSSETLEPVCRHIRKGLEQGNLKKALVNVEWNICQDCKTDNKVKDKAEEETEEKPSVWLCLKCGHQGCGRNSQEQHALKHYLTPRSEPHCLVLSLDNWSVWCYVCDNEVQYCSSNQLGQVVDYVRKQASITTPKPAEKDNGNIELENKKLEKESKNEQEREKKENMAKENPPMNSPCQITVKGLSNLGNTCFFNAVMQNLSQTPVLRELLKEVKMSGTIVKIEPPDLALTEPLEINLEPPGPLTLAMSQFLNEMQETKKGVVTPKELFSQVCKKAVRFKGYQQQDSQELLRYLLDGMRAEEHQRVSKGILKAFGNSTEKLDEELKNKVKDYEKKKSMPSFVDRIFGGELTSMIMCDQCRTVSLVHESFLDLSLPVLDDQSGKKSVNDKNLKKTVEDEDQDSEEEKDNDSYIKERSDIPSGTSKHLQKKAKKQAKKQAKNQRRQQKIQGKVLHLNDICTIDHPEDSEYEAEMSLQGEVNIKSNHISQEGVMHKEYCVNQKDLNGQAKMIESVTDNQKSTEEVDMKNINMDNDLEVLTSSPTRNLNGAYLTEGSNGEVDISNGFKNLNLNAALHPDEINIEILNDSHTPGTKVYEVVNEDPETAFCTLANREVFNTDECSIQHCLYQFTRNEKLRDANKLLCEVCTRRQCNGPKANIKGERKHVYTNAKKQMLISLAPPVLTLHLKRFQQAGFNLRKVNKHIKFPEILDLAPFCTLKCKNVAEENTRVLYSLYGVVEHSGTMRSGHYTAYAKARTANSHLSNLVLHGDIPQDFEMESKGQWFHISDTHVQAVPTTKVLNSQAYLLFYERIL
UCHL1, sequence (P09936 whole entry, looked up): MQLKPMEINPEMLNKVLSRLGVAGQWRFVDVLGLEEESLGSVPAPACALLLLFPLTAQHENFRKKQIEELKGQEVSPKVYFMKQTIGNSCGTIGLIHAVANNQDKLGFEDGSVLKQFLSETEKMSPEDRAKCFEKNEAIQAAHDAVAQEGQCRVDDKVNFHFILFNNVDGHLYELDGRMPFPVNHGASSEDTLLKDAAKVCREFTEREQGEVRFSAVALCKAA

Cc1ccccc1CN(C)C(=O)CCl
inactive: OTUD6B -0.788 | OTUD7B -0.98 | PRPF8 -0.0478 | PSMD7 -0.18 | UCHL3 -0.483 | USP10 -0.154 | USP15 -0.803 | USP16 -0.62
active: UCHL1 -1.98 | UCHL5 -1.01
